hcDAF12 agonist – H. contortus DAF-12 nuclear receptor activators, primary screen, cell-based, luminescence, HEK293, lit1-tk-luc reporter; HEK293 hcDAF-12 lit1-tk-luc reporter; 0% DMSO, 100% Δ7-dafachronic acid; activation, % at 6.8 µM; 370,000 compounds, 1.4% hits; AID 652067, 2013;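 active = activation above the mean of all tested compounds plus 3 SD, cut at about 5.5% in these data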;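 note: 100% = response to 3 µM Δ7-dafachronic acid high control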
ssDAF-12 act – S. stercoralis DAF-12 nuclear receptor activators, primary screen, cell-based, luminescence, HEK293, GRIP1 co-expression, lit1-tk-luc | HEK293 ssDAF-12/GRIP1 lit1-tk-luc reporter; % of 3 µM dafachronic acid response | activation, % at 6.8 µM | 370,000 compounds, 1% hits;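 active = activation above the mean over all tested compounds plus 3 SD, cut at about 0.9% in these data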;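 note: 0% = DMSO-only wells and 100% = 3 µM delta7-dafachronic acid wells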
hgDAF-12 ag – H. glycines DAF-12 receptor agonists, primary screen, cell-based, luminescence, HEK293, GAL4 fusion, UAS-luciferase; HEK293 GAL4-hgDAF12 UAS-luciferase reporter, agonist luminescence; normalized to butyrate control; activation, % at 6.8 µM; 370,000 compounds, 1.8% hits;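 active = activation above a cutoff set at the mean of all screened compounds plus 3 SD, cut at about 10% in these data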;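 note: 0% = DMSO wells and 100% = sodium butyrate wells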
DAX1 inh-1 – DAX1 (NR0B1) inhibitors on StAR promoter, primary screen, cell-based, luminescence, SF-1 (NR5A1), full-length DAX-1 | HEK293T StAR-luciferase reporter, SF-1/DAX-1 repression relief | inhibition, % at 6.8 µM | 370,000 compounds, 1.1% hits;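 active = inhibition above the mean over all tested compounds plus 3 SD, cut at about 3.6% in these data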;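 note: 0% = DAX-1 cells with DMSO and 100% = cells lacking DAX-1 with DMSO; higher inhibition means more luminescence from relief of DAX-1 repression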
SMARCA2 activ – SMARCA2 (BRM) function activators, primary screen, cell-based, luminescence, high throughput; MG213 cells, MMTV-luciferase reporter, dexamethasone, overnight; activation, % at 9.1 µM; 370,000 compounds, 1% hits; in the data active = activation above about 7.8%;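 note: 0% = vehicle wells and 100% = reference activator wells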
DAX1 inh-2 – DAX1 (NR0B1) inhibitors, primary screen, cell-based, HEK293, Gal4-DAX1, luciferase luminescence. HEK293 Gal4-DAX1 luciferase reporter. AID 504766, 2011. Nuclear receptor subfamily 0 group B member 1 (Homo sapiens), P51843. 340,000 compounds, 0.99% hits. inhibition, % at 6.75 µM;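 active = inhibition above the mean over all tested compounds plus 3 SD, cut at about 4.2% in these data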;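 note: 0% = DAX1-transfected cells with DMSO and 100% = empty-vector control cells with DMSO; inhibition shows as a rise in luminescence from relieved DAX1 repression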
Target sequence (P51843 207-470 limits assumed): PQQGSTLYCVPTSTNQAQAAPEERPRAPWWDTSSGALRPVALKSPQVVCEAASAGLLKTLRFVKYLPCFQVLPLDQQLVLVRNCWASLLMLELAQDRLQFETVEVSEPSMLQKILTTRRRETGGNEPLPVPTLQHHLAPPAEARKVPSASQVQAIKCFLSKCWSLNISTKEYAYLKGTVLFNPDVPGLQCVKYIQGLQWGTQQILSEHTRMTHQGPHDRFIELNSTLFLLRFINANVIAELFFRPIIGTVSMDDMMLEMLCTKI
SMARCA2 conf – SMARCA2 (BRM) function activators, confirmation, cell-based, luminescence, triplicate; shares compounds with SMARCA2 activ; MG213 cells, MMTV-luciferase with dexamethasone, overnight; MG213 cells expressing E1A, Rb sequestered; DMSO wells 0%, reference activator 100%; activation, % at 9.1 µM; 3,500 compounds, 30% hits; AID 652260, 2013;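 active = activation above its plate's cutoff, the mean activation of tested wells plus 3 SD, cut at about 7.9% in these data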
GAL4-VP16 Luc – GAL4-VP16 luciferase reporter activation, counter-screen for SMARCA2 (BRM) activator project, cell-based, pG5luc, luminescence, high throughput; shares compounds with SMARCA2 activ; HEK293 GAL4-VP16 pG5luc reporter; scaled: DMSO wells 0%, SAHA wells 100%; activation, % at 9.1 µM; 3,500 compounds, 41% hits;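 active = activation above the solvent-only control well mean plus 3 SD, averaged across control plates, cut at about 5.2% in these data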
Active calls of the source: *; . = no result shown. Most compounds without a hit are left out; they make up all but 4.8% or so of the library.

SMILES | hcDAF12 agonist | ssDAF-12 act | hgDAF-12 ag | DAX1 inh-1 | SMARCA2 activ | DAX1 inh-2 | SMARCA2 conf | GAL4-VP16 Luc
Cn1cnc2c(SCc3ccccc3)ncnc21 | 0 | -1 | 7 | 3 | 9.7* | 1 | 6 | 5
Cc1ccc(C(=O)COc2cc(C)nc3nncn23)cc1 | -1 | -1 | -1 | 0 | 11* | -1 | -2 | 2
COc1ccc(Nc2cc(C(=O)NCCCN3CCOCC3)c3ccccc3n2)cc1OC | -2 | -1 | 1 | 0 | 9.8* | -1 | 1 | 1
CCOn1c(=O)c(-c2cc3ccccc3o2)[n+]([O-])c2ccccc21 | . | . | . | . | . | 1 | . | .
Cc1ccccc1NC(=O)N1CCCC(c2nc(-c3ccc(F)cc3)no2)C1 (configuration not stated) | -1 | -2 | 3 | 1 | 0 | 0 | . | .
CNC(=O)c1ncoc1-c1ccc(Cl)cc1 | 4 | 0 | 7 | 1 | 8.1* | -1 | 0 | 0
COc1ccc(-c2csc3ncn(-c4cccc(C)c4)c(=O)c23)cc1OC | 0 | -2 | 0 | 0 | -1 | 3 | . | .
COC(=O)[C@]12C[C@H](CC(=O)N3CCN(C(=O)C4CC4)CC3)C(=O)N(CCc3ccc(OC)c(OC)c3)C1=C[C@H](C1CCCC1)O[C@@H]2C | -2 | -2 | 0 | 0 | 0 | . | . | .
COCCn1c(NCc2ccco2)nc2c1c(=O)[nH]c(=O)n2C | -1 | -1 | 2 | -1 | -5 | -1 | . | .
COc1ccc(N=Cc2nc(-c3ccco3)oc2O)cc1 | 1 | -1 | 5 | 0 | 8.8* | 1 | 9.9* | 4
COc1ccc(-c2cnc3c(NC=O)cc(-c4cccc(NS(C)(=O)=O)c4)cn23)cc1OC | -4 | -2 | 2 | 1 | 36* | . | 36* | 7.8*
N#CC1=C(N)Oc2n[nH]c(-c3cccnc3)c2C1c1ccc([N+](=O)[O-])o1 (configuration not stated) | -1 | 0 | -4 | -2 | 10* | 0 | -1 | 1
COC(=O)C1CN(Cc2cn(CCC3OCCO3)nn2)CCS(=O)(=O)N1Cc1ccc(Cl)cc1 (configuration not stated) | 0 | -1 | -1 | -1 | -5 | . | . | .
CCC(C)N1CC(O)=C(c2nc3ccccc3[nH]2)C1=N (configuration not stated) | 3 | -2 | 5 | 2 | 0 | 0 | . | .
O=[N+]([O-])c1cccnc1Nc1ccc(Cl)cc1 | 2 | -1 | 4 | 0 | -2 | 0 | . | .
O=C(NC(=S)N1CCc2ccccc21)c1ccccc1 | 4 | 0 | -1 | 0 | 8.5* | 0 | 2 | 1
COc1ccc(N2CCN(CCCNC(=O)Cn3c(=O)c4cccn4c4cccnc43)CC2)c(OC)c1 | 1 | -1 | 1 | . | . | . | . | .
Cc1cc(NC(=O)c2ccco2)ncc1NC(=O)Cc1ccccc1 | 3 | 0 | 3 | 0 | 11* | 1 | 12* | 3
Cc1cccc(NC(=O)Cn2c(=O)oc3ccccc32)c1 | -1 | 0 | 1 | 0 | 8.8* | 0 | -3 | 1
O=C(Nc1ccc(-c2nc3cc(Cl)ccc3o2)cc1)C1CCCO1 (configuration not stated) | 1 | -1 | 12* | 2 | 8.2* | 4 | 4 | 10*
CCC(=O)Nc1ccc(C(=O)Nc2ccc3c(c2)OCO3)cc1 | -2 | -1 | 0 | 0 | 2 | 0 | . | .
Cc1nc2c(C(=O)NCCc3ccccc3)c[nH]n2c(=O)c1Cl | -1 | -1 | 0 | 0 | -2 | 0 | . | .

Bioassay records from PubChem BioAssay.
